# From PubChem BioAssay AID623901 (Broad Institute, 2012)
# The campaign covered roughly 340,000 compounds. About 470 (0.14%) were called active. The sample as a whole holds a higher share of actives than the screen did. Values without a mark were called inactive.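 The calls were made as follows: active = mean activation of 30% or more, with every replicate also reaching 30%; inconclusive = mean activation of 30% or more but some replicate falls short; inactive = the rest.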
# Assay: small molecules raising miR-122 sensor signal – cell-based, Huh7 psiCHECK-miR122, Renilla luciferase, single point, primary screen (AID 623901);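 also: 0% = median of neutral control wells and 100% = median of positive control wells; higher luciferase signal means stronger suppression of miR-122 activity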
# Conditions: 48 h, at 12.5 µM, stronger effect = higher value
row,Structure (SMILES),activation
1,COCC#Cc1cnc2c(c1)C(=O)N([C@@H](C)CO)C[C@@H](C)[C@H](CN(C)C(=O)Nc1ccccc1OC)O2,-17.8%
2,O=C(NNC(=O)c1ccccc1O)c1ccccc1O,-530%
3,O=C(CCc1ccc(S(=O)(=O)NC2CCCCC2)cc1)NCc1ccccc1,-101%
4,CC(C)NC(=O)N(C)C[C@@H]1Oc2ncc(C3=CCCCC3)cc2C(=O)N([C@H](C)CO)C[C@@H]1C,5.61%
5,C[C@H]1CN([C@@H](C)CO)C(=O)c2cc(C3=CCCCC3)cnc2O[C@@H]1CN(C)C(=O)c1ccc(F)cc1,-3.28%
6,Cc1ccc(NS(=O)(=O)c2cc3c(cc2C)NC(=O)CO3)cc1,-92.7%
7,C[C@@H]1CN([C@H](C)CO)C(=O)c2cc(C#Cc3ccccn3)cnc2O[C@H]1CN(C)CC1CCOCC1,-7.38%
8,COc1ccc(OC)c(-n2cc3c(=O)n(C)c(=O)n(C)c3c2)c1,-102%
9,C[C@H]1CN([C@@H](C)CO)C(=O)c2cc(Br)cnc2O[C@H]1CN(C)Cc1cccc(F)c1,-14.9%
10,C[C@H](CO)N1C[C@H](C)[C@@H](CN(C)Cc2ccncc2)Oc2ncc(C#CC3CC3)cc2C1=O,-22.7%
11,C[C@H]1CN([C@@H](C)CO)S(=O)(=O)c2ccc(C#Cc3ccccc3F)cc2O[C@@H]1CN(C)C(=O)c1ccc2c(c1)OCO2,48% (active)
12,COCC(=O)Nc1ccc2c(c1)OC[C@H](C)NC[C@H](C)[C@H](OC)CN(C)C2=O,-0.878%
13,CCCN(C)C[C@H]1Oc2ncc(-c3ccccc3OC)cc2C(=O)N([C@H](C)CO)C[C@@H]1C,6.19%
14,COc1ccc(C)cc1S(=O)(=O)Nc1cc2c3c(c1)CCC(=O)N3CCC2,-150%
15,Cc1c(C)c(C)c(S(=O)(=O)NCCc2ccccn2)c(C)c1C,-107%
16,COCC#Cc1cnc2c(c1)C(=O)N([C@@H](C)CO)C[C@@H](C)[C@@H](CN(C)C(=O)Nc1ccc(OC)cc1)O2,-2.9%
17,CCOc1ccc(Br)cc1S(=O)(=O)Nc1cccc(S(=O)(=O)N(CC)CC)c1,-110%
18,O=C(c1ccccc1F)N1C[C@H]2[C@@H](c3ccccc31)[C@@H](CO)N2C(=O)c1ccc(F)cc1,-471%
19,CO[C@H]1CN(C)C(=O)c2cc(NC(C)=O)ccc2OC[C@H](C)N(C(=O)CN(C)C)C[C@@H]1C,-4.03%
20,C[C@@H]1CN([C@@H](C)CO)S(=O)(=O)c2ccc(C#Cc3ccc(F)cc3)cc2O[C@H]1CN(C)S(C)(=O)=O,0.672%
21,COc1ccccc1CNc1nc(Nc2ccccc2Cl)c2sccc2n1,44.5% (active)
22,COc1ccc(C(CCN(Cc2ccc(OC)c(OC)c2)C(=O)CCl)c2ccccc2)cc1 (configuration not stated),34.7% (active)
23,C[C@H](O)C#Cc1ccc2c(c1)O[C@@H](CN(C)Cc1cccnc1)[C@H](C)CN([C@H](C)CO)S2(=O)=O,0.774%

row,Structure (SMILES),activation
1,C[C@@H]1CN([C@@H](C)CO)S(=O)(=O)c2ccc(-c3ccc(C(=O)N(C)C)cc3)cc2O[C@@H]1CN(C)C(=O)Cc1ccccn1,-3.98%
2,COc1cccc(-c2ccc3c(c2)O[C@H](CN(C)C(=O)C2CCOCC2)[C@H](C)CN([C@H](C)CO)S3(=O)=O)c1,40.8% (active)
3,C/C=C/c1ccc2c(c1)O[C@H](CN(C)C(=O)Cc1ccccn1)[C@H](C)CN([C@H](C)CO)S2(=O)=O,-4.41%
4,C[C@H](CO)N1C[C@H](C)[C@H](CN(C)S(=O)(=O)c2cccc(F)c2)Oc2ncc(/C=C/c3ccccc3)cc2C1=O,-2.26%
5,C[C@@H]1CN([C@H](C)CO)C(=O)c2cc(-c3cccc(F)c3)cnc2O[C@H]1CN(C)C(=O)Nc1ccccc1F,-3.89%
6,CCOc1ccccc1N1CCN(C(=O)c2ccc3[nH]c(C)c(C)c3c2)CC1,-100%
7,CS(=O)(=O)N(CC(=O)Nc1ccc(Cl)c(Cl)c1)C1CCCCC1,-174%
8,C[C@@H]1CN([C@H](C)CO)C(=O)c2cc(-c3cccc(C(=O)N(C)C)c3)cnc2O[C@H]1CN(C)S(=O)(=O)c1ccc(F)cc1,-4.18%
9,Cn1cnc(CCNC(=O)C[C@@H]2CC[C@@H]3[C@H](COC[C@@H](O)CN3C(=O)Nc3ccccc3)O2)c1,4.36%
10,O=S(=O)(N/N=C\c1cccn1-c1ccccc1)c1ccc2ccccc2c1,-97.9%
11,COc1ccc(C#Cc2cnc3c(c2)C(=O)N([C@@H](C)CO)C[C@H](C)[C@@H](CN(C)CC2CCOCC2)O3)cc1,0.272%
12,CCC(=O)Nc1ccc2c(c1)OC[C@H](C)N(C(=O)c1ccccc1F)C[C@@H](C)[C@H](OC)CN(C)C2=O,-3.57%
13,C[C@H](O)C#Cc1ccc2c(c1)O[C@@H](CN(C)Cc1cncnc1)[C@H](C)CN([C@H](C)CO)S2(=O)=O,0.702%
14,CCC(=O)N1C[C@H](C)[C@H](OC)CN(C)C(=O)c2ccc(NS(C)(=O)=O)cc2OC[C@H]1C,0.433%
15,CO[C@H]1CN(C)C(=O)c2ccc(NC(=O)C3CCC3)cc2OC[C@@H](C)NC[C@H]1C,2.77%
16,COCC#Cc1cnc2c(c1)C(=O)N([C@@H](C)CO)C[C@@H](C)[C@@H](CN(C)C(=O)Nc1ccccc1OC)O2,1.08%
17,COc1ccc(C#Cc2ccc([C@H]3[C@@H](CO)N4CCCCN(C(=O)Nc5ccccc5)C[C@H]34)cc2)cc1,35.5% (active)
18,O=c1c(-c2ccccc2)coc2c(CN3CCOCC3)c(O)ccc12,35.8% (active)
19,C[C@H]1CN([C@@H](C)CO)S(=O)(=O)c2ccc(C#CCN(C)C)cc2O[C@H]1CN(C)C(=O)CN(C)C,8.35%
20,C[C@@H]1CN([C@@H](C)CO)C(=O)c2cc(C#Cc3ccccc3)cnc2O[C@H]1CN(C)C(=O)c1ccccn1,5.71%
21,C[C@@H]1CN([C@H](C)CO)C(=O)c2cc(C#CC3(O)CCCC3)cnc2O[C@H]1CN(C)Cc1ccncc1,-9.22%
22,CC(C)C(=O)Nc1ccc2c(c1)C(=O)N(C)[C@@H]1CC[C@@H](CC(=O)NCCc3ccccc3)O[C@H]1CO2,56.7% (active)
23,C[C@H](CO)N1C[C@H](C)[C@H](CN(C)C(=O)C2CCOCC2)Oc2ncc(C#Cc3ccccc3F)cc2C1=O,-1.81%

row,Structure (SMILES),activation
1,C[C@@H]1CN([C@@H](C)CO)S(=O)(=O)c2ccc(-c3ccncc3)cc2O[C@@H]1CN(C)C(=O)Nc1ccc(F)cc1,-17.3%
2,C[C@H]1CN([C@@H](C)CO)S(=O)(=O)c2ccc(-c3cccc(C#N)c3)cc2O[C@H]1CN(C)C(=O)c1ccccc1,4.92%
3,C[C@H](CO)N1C[C@H](C)[C@@H](CN(C)C(=O)C2CCOCC2)Oc2cc(-c3ccc(C(=O)N(C)C)cc3)ccc2S1(=O)=O,-12.2%
4,CNC(=O)C[C@@H]1CC[C@H]2[C@H](COc3ccc(NC(=O)c4cccc(OC)c4)cc3C(=O)N2C)O1,50% (active)
5,C[C@H](CO)N1C[C@H](C)[C@@H](CN(C)C(=O)C2CC2)Oc2cc(C#CC3CC3)ccc2S1(=O)=O,-21%
6,C[C@H](CO)N1C[C@H](C)[C@H](CN(C)Cc2ccncc2)Oc2ncc(C#Cc3cccc(F)c3)cc2C1=O,-2.31%
7,Cn1c(NC(=O)c2ccco2)c(-c2ccccc2Cl)c(=O)c2ccccc21,66.3% (active)
8,Cc1ccc(S(=O)(=O)N(C)C[C@H]2Oc3ccc(NC(=O)CCC(F)(F)F)cc3C(=O)N([C@@H](C)CO)C[C@H]2C)cc1,-99.9%
9,C[C@H](CO)N1C[C@H](C)[C@@H](CN(C)C(=O)C2CC2)Oc2ncc(C#CC(C)(C)O)cc2C1=O,1.07%
10,COCC(=O)N(C)C[C@@H]1Oc2cc(C#CC3CC3)ccc2S(=O)(=O)N([C@H](C)CO)C[C@H]1C,3.88%
11,C[C@@H]1CN([C@H](C)CO)S(=O)(=O)c2ccc(C#CCC3CCCC3)cc2O[C@H]1CN(C)C(=O)CC1CC1,-0.08%
12,C[C@@H]1CN([C@H](C)CO)C(=O)c2cccc(NS(=O)(=O)c3cn(C)cn3)c2O[C@H]1CN(C)CC1CC1,-0.457%
13,COc1cccc(S(=O)(=O)N(C)C[C@@H]2Oc3cc(C4=CCCCC4)ccc3S(=O)(=O)N([C@H](C)CO)C[C@H]2C)c1,36.2% (active)
14,CCC(=O)Nc1ccc2c(c1)OC[C@H](C)N(Cc1ccccc1F)C[C@H](C)[C@@H](OC)CN(C)C2=O,3.89%
15,COc1ccc(C(=O)N2C[C@@H]3[C@H](c4ccccc42)[C@H](CO)N3Cc2ccc3c(c2)OCO3)cc1,-247%
16,COCC#Cc1ccc2c(c1)O[C@@H](CN(C)C(C)=O)[C@H](C)CN([C@H](C)CO)S2(=O)=O,5.04%
17,C/C=C/c1cnc2c(c1)C(=O)N([C@H](C)CO)C[C@H](C)[C@@H](CN(C)CC1CCOCC1)O2,2.95%
18,C[C@H](CO)N1C[C@H](C)[C@H](CN(C)C(=O)Nc2cccc3ccccc23)Oc2ncc(C#Cc3ccccc3)cc2C1=O,8.08%
19,CCC(=O)N(C)C[C@H]1Oc2ncc(C#Cc3cccnc3)cc2C(=O)N([C@H](C)CO)C[C@H]1C,6.77%
20,Cc1ccc(S(=O)(=O)NC2CCCCCC2)cc1,-106%
21,C[C@@H]1CN([C@@H](C)CO)C(=O)c2cc(/C=C/c3ccccc3)cnc2O[C@H]1CN(C)C(=O)C1CCC1,2.31%
